Most compounds without a hit are left out; they make up all but 0.2% or so of the library.
LDHA block: qHTS assay for inhibitors of human lactate dehydrogenase; AID 1347041, 2019; activity change, % (values are at about 110 or 230 µM); actives 0.15% (n = 480,000); purified LDHA, NADH/diaphorase-resazurin fluorescence; stronger effect = lower value; in the data active = activity change below about -30%; inconclusive = mostly about -25% to -30%
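Remaining NADH was detected by diaphorase (0.133 mg/mL) converting 37 µM resazurin to fluorescent resorufin, read at 0 and 20 minutes. The preceding 5-minute room-temperature reaction used 2 nM LDHA, 0.2 mM sodium pyruvate and 0.06 mM NADH at pH 7.4.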
miR-21 act: qHTS Assay for Modulators of miRNAs and/orActivators of miR-21 | AID 2288, 2010 | Potency, µM (titrated, usually from 38.3 µM), hits mostly activators | HeLa miR-21 FLuc reporter, luciferase, 48 h | 340,000 tested, under 10 active;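 also: miR-21 action dims this reporter so a rising signal means less miR-21 action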
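HeLa cells stably expressing CMV-driven firefly luciferase with a downstream miR-21 binding sequence, endogenously expressing miR-21, were treated with titrations (up to about 40uM final) for 48 hours at 37 degree Celsius. Luciferase luminescence was read after lysis.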
Anesthetic bind: qHTS Assay for Identification of Novel General Anesthetics | actives 0.074% (n = 350,000) | apoferritin/1-aminoanthracene competitive binding, fluorescence | AID 485281, 2010 | Potency, µM (top dose mostly 77.5 µM), hits mostly inhibitors | Ferritin light chain (Equus caballus), P02791; also: nearly all actives have a fitted effect of over 20% in size
Target sequence (P02791 2-175 limits assumed): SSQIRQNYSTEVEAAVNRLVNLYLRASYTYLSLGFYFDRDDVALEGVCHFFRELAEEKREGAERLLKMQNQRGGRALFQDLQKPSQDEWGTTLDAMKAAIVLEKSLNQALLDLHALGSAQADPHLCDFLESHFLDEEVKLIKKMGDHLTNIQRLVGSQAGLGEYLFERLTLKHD
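Steps: apoferritin (10 uM) was premixed with half-saturated 1-AMA in PBS, compounds were pin-transferred, plates stood 10 min at room temperature, fluorescence was read at 380/535 nm, and curves were fitted with a Hill equation.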
Numbers stand for hits; - = inactive; ? = inconclusive; . = no result shown. Unless noted, calls follow the shape of the dose curve; as a rule, active = well fitted curve in the direction sought with a large enough effect; inconclusive = small, poorly fitted or top-dose-only effect, or another doubt; inactive = no such curve, though single readings can be large; an effect the other way counts as inactive or inconclusive.

SMILES	LDHA block	miR-21 act	Anesthetic bind
CC1(C)CC(=O)C(Sc2ccccc2[N+](=O)[O-])=C(O)C1	-78.2	-	-
O=C(O)Cc1ccc(N2C(=O)C(=O)/C(=C(/O)c3ccccc3Cl)C2c2ccccc2F)cc1 (centres undefined)	-	.	.
O=C(CN1CCN(c2ccc(F)cc2)CC1)NCC1CCCO1 (centres undefined)	-	-	-
COc1ccc(C(=O)/C=C/c2ccccc2OC(F)F)c(OC)c1	-	.	.
COc1cc(/C=C2\SC(=O)N(CC(=O)Nc3cccc(C)c3)C2=O)cc([N+](=O)[O-])c1O	-	-	-
c1csc(CNCCCN2CCOCC2)c1	-	-	-
Cc1nccn1CC(=O)N/N=C/c1cc(Br)cs1	-	-	-
CC(C)(C)c1ccc(-c2csc(NC(=O)COCc3nc4ccccc4c(=O)[nH]3)n2)cc1	-	.	.
CCc1ccccc1-n1c(N)c(C(=O)OC)sc1=S	-	.	.
Nc1c(C(=O)Nc2cc(Cl)cc(Cl)c2)sc2nc(-c3ccncc3)ccc12	-31.6	.	.
CCNS(=O)(=O)O	-	.	.
Cc1noc(NS(=O)(=O)c2ccc(NC(=O)C34CC5CC(C3)CC(n3cnc(Cl)n3)(C5)C4)cc2)c1C	-	-	-
Cc1ccc(C)c(-c2cc(C)ncc2C)c1	-30.5	.	.
Fc1ccccc1N1CCN(CC2CC3C=CC2C3)CC1 (centres undefined)	-	-	-
Cc1ccc2[nH]c3c(c2c1)CCCC3NCC12CC3CC(CC(C3)C1)C2 (centres undefined)	-	.	.
Cc1ccc(N/N=C/c2ccc(C(C)(C)C)cc2)cc1Cl	-	.	.
CCCCN(CCCC)S(=O)(=O)c1[nH]ncc1C(=O)OCC	-	.	.
Cc1c(Cl)cccc1NC(=O)COc1ncnc2ccc(Br)cc12	-	.	.
Cc1ccc(NS(=O)(=O)c2ccc(C)c(C(=O)N3CCOCC3)c2)cc1	-	-	-
Cc1ccc(NC(=O)COC(=O)CN2CSCC2=O)cc1C	-	-	-
CC(=O)CC(=O)N(CCC[N+](C)(C)C)CCC[N+](C)(C)C	-	.	.
COCCn1c(CSCc2ccc(Cl)cc2Cl)n[nH]c1=S	-	.	.
Cc1ccc(-c2noc(CNc3ccc(Cl)c(Cl)c3)n2)cc1	-	.	.
CSc1ccccc1OCc1cc(C(=O)NCc2ccc(C)s2)no1	-	-	?
c1csc(CN2CCOCC2)c1	-30.9	-	-
SMILES	LDHA block	miR-21 act	Anesthetic bind
CCOC(=O)C1=C(COC(=O)c2oc3c(F)cccc3c2C)NC(=O)NC1C (centres undefined)	-	.	.
CCOC(=O)N1CCC(N2CCN(S(=O)(=O)c3ccc(C)cc3)CC2)CC1	-	-	-
Cc1ccc2c(c1)C(c1ccccc1)=Nc1ccc(C)cc1C(c1ccccc1)=N2	-	.	.
CC1Sc2c(C(C)(C)C)cc(C(C)(C)C)c(O)c2OC1=O (centres undefined)	-	.	.
COc1ccc(NC(=O)CN2CCN(Cc3ccccc3)CC2)cc1	-	-	-
Cc1nn(-c2ccc(Cl)c(Cl)c2Cl)c(=O)c2ccccc12	-	-	17.8µM
Cc1cccc(OCC(=O)Nc2onc3c2CC(C)CC3)c1 (centres undefined)	-	.	.
Cc1ccc(NC(=O)COC(=O)CSC(=S)N2CCOCC2)cc1C	-	-	5.6µM
COc1ccc(C(=O)N2CCN(C3CCN(Cc4ccccc4)CC3)CC2)cc1OC	-40.2	-	-
COc1cccc(-c2nc(-c3ccccc3)c(-c3ccccc3)[nH]2)c1OCC(=O)O	-	-	-
CC1CCN(CCCOc2ccc(Cl)cc2Br)CC1	-	-	-
CCOc1ccc(-c2cc(C(=O)NCCc3ccccn3)[nH]n2)cc1	-	.	.
COc1ccc(NC(=O)c2n[nH]c3ccccc23)cc1S(=O)(=O)Nc1ccccc1Cl	-	.	.
O=C1ON=C(c2ccccc2[N+](=O)[O-])/C1=C/c1cccc([N+](=O)[O-])c1O	-	.	.
CCOC(=O)N1CCC(N2CCN(S(=O)(=O)CC)CC2)CC1	-33.6	-	-
CSc1ccc(CN2CCC(N3CC(C)OC(C)C3)CC2)cc1 (centres undefined)	-	-	-
COc1ccccc1NC(=O)c1ncoc1-c1cccc(Cl)c1	-	.	.
Cc1c2cnn(CC(=O)NCc3cccs3)c(=O)c2c(C)n1Cc1ccccc1	-	.	.
O=C1C=CC(=O)N1c1ccc(Sc2ccc([N+](=O)[O-])cc2)cc1	.	-	-
O=C1ON=C(c2ccc(Cl)c([N+](=O)[O-])c2)/C1=C/c1cccc([N+](=O)[O-])c1O	-31	.	.
Cc1cc(SCC(=O)Nc2ccc(F)c(F)c2F)nc2ccccc12	-34.2	.	.
CCc1ccc(NC(=O)CS(=O)CC(=O)Nc2ccc(-n3cnnn3)c(C)c2)cc1 (centres undefined)	-32	-	?
Cc1noc(NS(=O)(=O)c2ccc(NC(=O)CC34CC5CC(CC(Br)(C5)C3)C4)cc2)c1C	-45.7	-	-
CC(C)(C)c1ccc(S(=O)(=O)c2cnc(SCC(=O)Nc3ccc(F)c(Cl)c3)[nH]c2=O)cc1	-49	-	?
CC(C)Cn1nc(C(=O)Nc2ccc(I)cc2)c2ccccc2c1=O	-	.	.
SMILES	LDHA block	miR-21 act	Anesthetic bind
Cc1ncc(-c2ccc(S(=O)(=O)Nc3cccc(Cl)c3C)cc2)o1	-30.6	.	.
CCC(CC)C(=O)OCC(=O)NC12CC3CC(CC(C3)C1)C2	-	-	6.3µM
O=C(CSc1nnc(C2CC2)n1C1CC1)c1ccc(F)cc1	-	.	.
CCOc1ccccc1CN1CCC(O)CC1	-	-	-
CCCCOc1ccc2c(=O)c(Oc3ccccc3)c(C)oc2c1	-	.	.
CCN1CCN(CC(=O)N/N=C/c2cc(Br)cs2)CC1	-30.2	-	-
COc1ccccc1N1CCN(CC(=O)NCC2CCCO2)CC1 (centres undefined)	-43	-	-
O=C(Cn1c(SCC(=O)Nc2ccc(F)cc2)nc2ccccc21)NCc1ccccc1Cl	-32.4	-	-
CCOc1ccc2nc(S(=O)(=O)NC(=O)C3(C)CCN3C(=O)c3cc(C)n(C)n3)sc2c1 (centres undefined)	-66.6	.	.
Clc1ccc2[nH]c3c(NCCN4CCOCC4)ncnc3c2c1	-	-	-
CCN1CCN(CC(=O)Nc2c(OC)cccc2OC)CC1	-31	-	-
Fc1ccc(/C=N/Nc2cccc(Cl)c2)cc1F	-	.	.
Brc1cccc(-c2nc3cc4c(cc3[nH]2)OCCO4)c1	-	.	.
COc1ccc(NC(=O)CCc2nc3cc(Cl)ccc3n(CC(C)C)c2=O)cc1	-	.	.
C=C(Cl)COC(=O)c1ccc2[nH]c(C)c(C)c2c1	-	.	.
CCC(=O)NC12CC3CC(CC(C3)C1)C2	-	.	.
COc1ccc(NC(=O)C(C)N2CCN(C)CC2)cc1 (centres undefined)	-	-	-
CCCCC1CCC(C(=O)Oc2ccc(C=O)c(O)c2)CC1 (centres undefined)	-	.	.
Cc1ccc(C(=O)NCC(=O)OCC(=O)c2ccc3c(c2)OCCO3)cc1C	-	-	10µM
CCCc1nc(SC)ncc1C(=O)Nc1ccc(Cl)cc1C	-	.	.
O/N=C/C(Cl)=C(Sc1ccc(Cl)cc1)Sc1ccc(Cl)cc1	-	.	.
CCSC(=O)NC12CC3CC(CC(C3)C1)C2	-	-	8.9µM
N#CCc1nc(-c2ccc3c(c2)OCCO3)cs1	-	.	.
COc1cc(/C=C2\SC(=O)N(c3ccccc3Cl)C2=O)cc([N+](=O)[O-])c1O	-	-	17.8µM
Cc1cccc(NC(=O)COc2ncnc3ccc(Br)cc23)c1C	-30.8	.	.

High-throughput results: PubChem, National Center for Advancing Translational Sciences (NCATS)
